Source: PubChem BioAssay
Pf growth 48h: inhibits P. falciparum growth in the first generation, 48 h | P. falciparum luciferase growth in erythrocytes, 48 h | Potency, µM (highest dose often 28.7 µM), most hits filed as inhibitors | actives 5.9% (n = 310,000); active means well fitted inhibition curve with a large enough effect; inconclusive means small, poorly fitted or top-dose-only effect, or another doubt; inactive means no such curve, though single readings can be large or run the other way
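A one-generation exposure of luciferase-tagged malaria parasites in RPMI 1640/Albumax erythrocyte culture, 37 C and 5% CO2. Inhibition is inferred from decreased luminescence after adding detection reagent.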
SARS PLP yeast: SARS-CoV PLP inhibition in yeast; S. cerevisiae expressing SARS-CoV PLpro, growth rescue; actives 0.19% (n = 330,000); Potency, µM (titrated, usually from 32.9 µM), most hits filed as activators; AID 485353; further: nearly all actives have a fitted effect of over 55% in size
Cycloheximide cs: affects cycloheximide protein synthesis inhibition readout, counter-screen; cell reporter, cycloheximide protein synthesis inhibition counterscreen; max response, %; actives 12% (n = 300,000); in the data active means max response mostly above about 13%, no sharp cut-off; inactive means mostly below about 14%; further: read at 38.3 µM for the half of the compounds with a filed dose
NS1 function inh: influenza NS1 inhibition | Potency, µM (top dose mostly 46.1 µM) | actives 0.4% (n = 270,000) | AID 2326; further: actives are rising curves; nearly all actives have a fitted effect of over 50% in size
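Read-out: OD600 growth recovery of NS1-expressing budding yeast. Cells grown overnight at 30C in -URA glucose medium, washed, resuspended and diluted 1:100 in 2% galactose assay medium, pH 6.0. Same strain lacking NS1 served as positive control.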
Pf growth 96h: P. falciparum growth inhibition at 96 hours; P. falciparum luciferase reporter growth, 96 h; actives 6.9% (n = 320,000); Potency, µM (series often up to 28.7 µM), usual class: inhibitors; active means well fitted inhibition curve with a large enough effect; inconclusive means small, poorly fitted or top-dose-only effect, or another doubt; inactive means no such curve, though single readings can be large or run the other way
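Erythrocytes infected with luciferase-expressing P. falciparum were dispensed at 2% hematocrit and 0.05% parasitemia (final), then incubated with compounds 96 hours at 37 C in 5% CO2. Luminescence after detection reagent addition reported growth.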
Shiga inhibitor: Shiga toxin inhibition; Vero cells, Shiga toxin protein synthesis inhibition reporter; inhibition, % at 38.7 µM; actives 9.2% (n = 290,000); in the data active means inhibition mostly above about 28%, no sharp cut-off; inactive means mostly below about 43%
Numbers stand for hits; n = inactive; u = inconclusive; x = no result shown; + = active, no number; [ ] = remark or other dose. Hits are enriched below; roughly 21% of the tested compounds scored in any of these assays. Unless noted, the call rests on the fitted dose curve.

SMILES	Pf growth 48h	SARS PLP yeast	Cycloheximide cs	NS1 function inh	Pf growth 96h	Shiga inhibitor
Cc1ccc(NC2CCCN(C(=O)c3cn4cccc(C)c4n3)C2)cc1C (stereo not drawn)	n	n	n	n	4.1µM	n
Cc1ccnc(NC(=S)NC(=O)c2cncc(Br)c2)c1	n	n	25.4	n	n	n
C/C(=N\NC(=O)Cn1cc([N+](=O)[O-])cn1)c1ccco1	n	n	n	n	n	n
CC1CCCN(C(=O)C(C)Nc2cc(Cl)ccc2N2CCOCC2)C1 (stereo not drawn)	u	n	n	n	0.657µM	n
O=C(CSc1nc2ccccc2[nH]1)c1ccccc1F	n	n	40.2	n	n	91.6
O=C(COc1ccccc1Cl)NCCNC(=O)c1cccnc1	n	n	n	n	n	n
COC(=O)c1[nH]c2cc(OC)ccc2c1NC(=O)CCN1CCCC(C)(C)C1	n	n	n	n	1.7µM	n
CCCCCOc1ccc(C(=O)NCC(=O)NCC(=O)OCC)cc1	n	n	n	n	n	n
Cc1ccc(-c2n[nH]c(=O)c3ccccc23)cc1S(=O)(=O)NCCO	n	n	n	n	x	n
CCOc1cc(S(=O)(=O)NCC2OCCc3ccccc32)c(OCC)cc1-n1cnnn1 (stereo not drawn)	u	n	n	n	x	n
COc1cc(/C=N/NC(N)=O)cc([N+](=O)[O-])c1O	n	n	n	n	n	n
COc1ccc(NC(=O)N2c3ccccc3C(C)=CC2(C)C)cc1	n[5.75 µM]	n	20	x	n[5.75 µM]	38
CCN(CC)c1ccc(/C=N/NC(=O)c2cccc(S(=O)(=O)Nc3ccccc3OC)c2)c(O)c1	9.3µM	1.8µM	n	n	12µM	n
Cc1ccc(-c2cc(C(F)(F)F)nn2-c2ccc(S(N)(=O)=O)cc2)cc1	15µM	n	n	n	5.9µM	n
O=C(NCC1(c2ccccc2)CCCC1)c1ccco1	n	n	n	n	n	n
C[C@]12CC[C@H]3[C@@H](CCC4=CC(=O)CC[C@@]43C)[C@@H]1CC[C@@H]2C(=O)CO	12µM	n	n	n	9.3µM	n
CCOC(=O)c1[nH]c2c(c1-c1ccccc1)C(=O)CC(c1ccc(OCC)cc1)C2 (stereo not drawn)	n	n	n	n	10µM	n
O=C1c2ccc(Cl)cc2S(=O)(=O)c2cccc(C(=O)N3CCN(c4ccc(Cl)cn4)CC3)c21	n	n	x	x	n	x
O=C(CSc1ncn[nH]1)Nc1nnc(-c2ccccc2)s1	x	n	67	n	n	91
CCOC(=O)N1CCC(n2c(SCC(=O)N3CCC(C)CC3)nc3ccccc3c2=O)CC1	10µM	n	n	n	4.7µM	n
COc1ccc(C2(CNC(=O)c3cc([N+](=O)[O-])cc([N+](=O)[O-])c3)CCCC2)cc1OC	u	n	n	n	u	n
Cc1ccccc1NC(=O)c1ccc([N+](=O)[O-])o1	10µM	n	30	n	3.7µM	45
c1ccc(Nc2ccccn2)cc1	n	n	17	n	x	n
CN(C)c1ccc(Nc2nc(N)c3ccccc3n2)cc1	u	n	n	n	8.3µM	x
CCN(CC)S(=O)(=O)c1ccc(N2CCN(S(=O)(=O)c3ccc4c(c3)OCCO4)CC2)nc1	x	n	n	n	u	n
SMILES	Pf growth 48h	SARS PLP yeast	Cycloheximide cs	NS1 function inh	Pf growth 96h	Shiga inhibitor
Cc1ccc2nc(NC(=O)C3CCN(c4ncnc5sc(C)c(C)c45)CC3)sc2c1	n	n	18.2	n	u	n
Cc1ccccc1NC(=O)c1ocnc1C	n	n	n	n	n	n
C=CC[C@@H](CC(=O)N[C@@H](CO)Cc1ccccc1)C(=O)N[C@@H](COC(=O)[C@@H](CC=C)Cc1ccc(F)cc1)Cc1ccccc1	x	n	x	x	x	x
O=C(NNC(=O)c1n[nH]c2ccccc12)c1ccccc1	n	n	x	x	n	x
COc1ccc(Cl)cc1NC(=O)C(C)OC(=O)Cn1cc(C(F)(F)F)ccc1=O (stereo not drawn)	n	n	x	x	n	x
O=S(=O)(/N=C(/Nc1ccccn1)c1ccccc1)c1ccc(F)cc1	n	n	n	n	n	22.1
COc1ccc(NC(=O)CSc2nnc(Cn3cnc4ccccc43)o2)cc1	u	n	n	x	n	n
CCCC(=O)Nc1ccc(NC(=O)c2ccco2)c(OC)c1	n	n	27.8	n	u	+
COc1ccc(C(C)(C)C)cc1NC(=O)CN1C(=O)C(=O)N(Cc2ccco2)C1=O	u	n	x	x	u	x
CCCCn1c(SCC(=O)NC2CC2)nc2ccccc2c1=O	n	n	n	n	n	n
O=C(Nc1ccc(NC(=O)c2cccs2)cc1)c1ccco1	x	n	31	n	n	n
Cc1cc(Cl)ccc1OCC(=O)NC1CCCC1	x	n	34	n	u	n
CCOc1cc(S(=O)(=O)NCc2ccccn2)ccc1Cl	n	n	n	n	8.3µM	n
CN1CCC(N(C)C(=O)c2ccccc2Nc2ccc(SC(F)F)cc2)CC1	n	n	n	n	n	n
COC(=O)CCCC(=O)N1CCC(CCC(=O)NC2CC2)CC1	n	n	n	n	n	n
COc1ccccc1N1CCN(C(=O)CN2C(=O)C3CCCCC3C2=O)CC1 (stereo not drawn)	n	n	27.6	n	n	77.0
Nc1cccnc1Oc1ccccc1F	n	n	n	n	n	n
COc1ccc(N2C(=O)CC(Sc3nnnn3-c3ccc(F)cc3)C2=O)cc1 (stereo not drawn)	n	n	n	n	u	n
O=C(c1cc2ccccc2cc1O)N1CCN(c2cccc(Cl)c2)CC1	u	n	x	x	11.7µM	x
COc1cc(/C=C/C(=O)OCC(=O)N(C)C2CCS(=O)(=O)C2)ccc1OC(F)F (stereo not drawn)	u	n	n	n	u	n
CC(=O)Nc1ccc2c(CSc3nnc(N)s3)cc(=O)oc2c1	n	n	n	u	u	n
Oc1ccc(F)cc1-c1cc(-c2ccc3c(c2)OCCO3)n[nH]1	n	n	42.2	n	x	90.2
O=C(CN1CCN(CC(=O)Nc2ccccn2)CC1)Nc1ccccn1	n	n	n	n	u	n
O=C(COC(=O)c1ccccc1Br)NC(=O)NCc1ccccc1	x	n	x	x	x	x
O=C1c2ccccc2NC(c2cccc(O)c2)N1O (stereo not drawn)	n	n	16	n	n	n
SMILES	Pf growth 48h	SARS PLP yeast	Cycloheximide cs	NS1 function inh	Pf growth 96h	Shiga inhibitor
COc1c2ccoc2nc2c(OC)c(OC[C@@H](O)C(C)(C)O)ccc12	u	x	x	x	n	x
CCOC(=O)Cn1nc(-c2ccc(C)cc2)ccc1=O	n	n	19	n	x	28
CCOC(=O)c1nc2nc(-c3cccs3)cc(C(F)(F)F)n2n1	n	n	n	n	8.28µM	n
CC(NC(=O)[C@H](C)NC(=O)[C@@H]1CSC2c3ccccc3C(=O)N21)c1ccccc1 (stereo partly drawn)	n	n	n	n	n	n
COC(=O)N1C(=O)[C@](c2ccsc2)(C(C)C)N1C(=O)OC	n	n	20	n	n	n
Nc1nc(N2CCN(C/C=C/c3ccccc3)CC2)nc2ccccc12	12µM	n	n	n	n	n
CN1CCN(c2ccccc2NC(=O)c2cccc(OCc3ccccc3)c2)CC1	5.22µM	n	n	n	x	n
CCOc1ccc(N(C)S(=O)(=O)c2c[nH]c(C(=O)OC)c2)cc1	n	n	n	n	u	n
COCCNc1nc(N)c([N+](=O)[O-])c(NC2CCCCC2)n1	u	n	n	n	u	n
CS(=O)(=O)c1ccc(C(=O)OCC(=O)NC(=O)C2CCCCC2)cc1[N+](=O)[O-]	u	n	n	x	u	n
